MCF10A rerep = inducers of DNA re-replication in MCF 10A breast cells | MCF 10A DNA re-replication, Hoechst nuclear intensity, 48 h | Potency, µM (top dose mostly 46.1 µM), inactives show top-dose activity, positive = re-replication, usual class: activators | 350,000 compounds, 2.9% hits; further: potency means the concentration at half of the fitted maximal effect; % of control where 0% means no effect; nearly all actives have a fitted effect of over 50% in size
SW480 rerep = DNA re-replication induction in SW480 cells. 340,000 compounds, 1.8% hits. Potency, µM (highest dose often 46.1 µM), for the others: at the top dose re-replication activation, usual class: activators. AID 624297. SW480 DNA re-replication, Hoechst DNA content imaging, 48 h; further: potency means the concentration at half of the fitted maximal effect; % of control where 0% means no effect; nearly all actives have a fitted effect of over 55% in size
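Per well, 250 cells were exposed to pinned compound for 48 hr. Nuclear DNA was visualised with Hoechst (40 min, 37 C) and total object intensity recorded by fluorescence scanning.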
KB-3-1 cytotox = kills parental KB-3-1 adenocarcinoma cells; KB-3-1 viability, CellTiter-Glo ATP luminescence, 72 h; Potency, µM (highest dose often 46.1 µM), actives largely listed as cytotoxic; 400,000 compounds, 1.4% hits; further: potency means the concentration at half of the fitted maximal effect; on the % scale 0 is the no-effect control and ±100 the full control effect; nearly all actives have a fitted effect of over 60% in size
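KB-3-1 parental drug-naive adenocarcinoma cells in DMEM/10% FBS, incubated 72 h at 37 C with pin-transferred compounds across a concentration series. Viability by CellTiter-Glo luminescence; concentration-response curves fitted after normalization.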
Giardia kill = kills Giardia lamblia; 340,000 compounds, 0.15% hits; Giardia lamblia trophozoite viability; activity change, % at 7.66 µM, hits read low; in the data active means activity change below about -80%; inconclusive means between about -30% and that limit;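 further: parasites exposed to compound for two days anaerobically before the ATP read; on the % scale 0 is the no-effect control and ±100 the full control effect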
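Giardia trophozoites, 100 cells per well, were exposed to compounds for 48 hrs at 37 deg C under anaerobic conditions; viability was then read as ATP content by bioluminescence after 15-30 min at room temperature.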
KB-V1 MDR tox = kills drug-selected multidrug resistant KB-V1 cells; KB-V1 MDR cells viability, CellTiter-Glo, 72 h; Potency, µM (top dose mostly 46.1 µM), hits mostly cytotoxic; 400,000 compounds, 3.4% hits; AID 1347076; further: potency means the concentration at half of the fitted maximal effect; on the % scale 0 is the no-effect control and ±100 the full control effect; nearly all actives have a fitted effect of over 60% in size
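KB-V1 cells (P-gp-expressing MDR subline of KB-3-1) in phenol-red-free DMEM with 10% FBS were exposed to library compounds over a concentration series for 72 h at 37 degrees C. Viability read by CellTiter-Glo luminescence; concentration-effect curves fitted after normalization.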
ASM inhibitor = blocks human secretory acid sphingomyelinase. 340,000 compounds, 0.006% hits. placental ASM, HMU-PC fluorogenic substrate, 60 min. Potency, µM (titrated, usually from 57.5 µM), inactives show top-dose activity change, negative = inhibition, usual class: inhibitors. P17405; further: potency means the concentration at half of the fitted maximal effect
Target sequence (P17405 47-631 limits assumed): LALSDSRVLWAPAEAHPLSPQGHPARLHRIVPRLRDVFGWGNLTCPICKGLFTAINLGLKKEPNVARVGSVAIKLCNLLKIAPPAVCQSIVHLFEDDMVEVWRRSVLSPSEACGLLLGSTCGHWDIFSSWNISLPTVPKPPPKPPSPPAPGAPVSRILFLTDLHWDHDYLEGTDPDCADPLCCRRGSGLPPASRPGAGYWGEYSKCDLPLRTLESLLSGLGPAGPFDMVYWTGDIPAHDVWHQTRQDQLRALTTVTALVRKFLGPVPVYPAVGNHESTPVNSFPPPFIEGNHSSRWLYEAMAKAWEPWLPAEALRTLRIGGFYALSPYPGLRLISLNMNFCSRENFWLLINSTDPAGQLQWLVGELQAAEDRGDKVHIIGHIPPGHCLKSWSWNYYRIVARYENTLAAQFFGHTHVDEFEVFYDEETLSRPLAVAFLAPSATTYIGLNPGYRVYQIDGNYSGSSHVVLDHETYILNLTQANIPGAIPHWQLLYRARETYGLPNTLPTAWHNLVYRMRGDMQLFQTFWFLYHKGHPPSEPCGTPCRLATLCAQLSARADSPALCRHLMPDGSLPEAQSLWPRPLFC
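Human placenta-derived ASM preincubated with compound 10 min at room temperature, then reacted with 9 uM (final) fluorogenic HMU-PC substrate for 60 min at 37 C. Stop solution raises pH to 10; fluorescence read at Ex 386/Em 447 nm.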
The depositor's hits bear a star; i = inactive; ? = inconclusive; . = no result given. Only some compounds are listed: those with a hit (about 6.9% of all), similar ones and a draw of the others. Unless noted, the call rests on the fitted dose curve; in most records, active means well fitted curve in the direction sought with a large enough effect; inconclusive means small, poorly fitted or top-dose-only effect, or another doubt; inactive means no such curve, though single readings can be large; an effect the other way counts as inactive or inconclusive.

SMILES | MCF10A rerep | SW480 rerep | KB-3-1 cytotox | Giardia kill | KB-V1 MDR tox | ASM inhibitor
Cc1cnc(C(=O)Nc2ccc(F)cc2)cn1 | -1.9% | 1.5% | i | 6.0 | ? | 1.6%
CN(C)S(=O)(=O)c1cccc(N=C2NN=C(c3ccccc3)CS2)c1 | 11.5% | 13µM* | ? | -5.3 | ? | 0.5%
CC(C)n1cnc2c(NCc3ccccc3)cc(N[C@H](C)CO)cc21 | ? | 0.651µM* | ? | 29.2 | i | 29.4%
COC(=O)c1c(NC(=O)c2ccc([N+](=O)[O-])o2)sc2c1CCN(C(C)C)C2 | 2.91µM* | 2.31µM* | 6.51µM* | ? | 14.6µM* | -13.4%
CN1CCc2c(OCC(=O)N3CCC(Cc4ccccc4)CC3)cccc2C1=O | 18.9% | -1.5% | 18.4µM* | -9.0 | ? | -1.2%
O=C(O)c1ccc(N=Nc2c(O)ccc3ncccc23)cc1 | 2.9% | 14.6µM* | ? | -10.0 | ? | -4.1%
O=C(CCCn1c(=O)c2ccccc2n(CC(=O)Nc2ccc(F)cc2F)c1=O)NCc1ccccc1Cl | . | . | i | . | i | .
O=C(c1cn(CCOc2ccccc2F)c2ccccc12)C1CCCCC1 | . | . | i | . | i | .
C/C(=N\NC(=O)c1cc(-c2cccnc2)nc2ccccc12)c1ccccc1O | ? | 24.2% | i | -7.1 | 6.51µM* | -2.3%
COc1cc(C(=O)NCc2ccc(C)cc2)ccc1OCc1c(C)noc1C | 1.1% | -0.3% | i | -6.1 | i | 0.1%
CC(=NCCc1c(C)[nH]c2ccc(C)cc12)C1=C(O)CC(c2ccccc2)CC1=O (centres undefined) | 2.31µM* | 6.51µM* | 5.8µM* | 0.0 | 5.8µM* | -12.7%
COc1ccc(CCNC(=O)c2ccccc2OCc2c(C)noc2C)cc1 | -4.0% | -3.7% | i | -13.1 | 5.8µM* | 1.8%
N#CCC(=O)Nc1ccc(C(=O)OC(C(=O)Nc2cc(C(F)(F)F)ccc2Cl)c2ccccc2)cc1 (centres undefined) | ? | ? | ? | -3.7 | 14.6µM* | -13.3%
Cc1nc(C)c(C(=O)Nc2ncc([N+](=O)[O-])s2)o1 | -3.4% | 2.3% | i | -87.7* | ? | -5.4%
CN1C(=O)/C(=C\c2ccccc2OCc2ccccc2)SC1=S | 1.3% | -2.2% | i | -21.4 | i | -0.6%
Cc1cccc(-c2oc3ccc(-c4ccc5c(c4)OCO5)cc3c2/C=C/c2ccc(N)cc2)c1 | ? | 16.4µM* | i | -15.3 | ? | i
CCOC(=O)c1sc(NC(=O)c2ccco2)c(C#N)c1C | ? | -8.7% | i | 1.3 | ? | 8.5%
CCN(CC)c1ccc(/C=N/NC(=O)OC)c(O)c1 | -1.1% | 8.2% | i | 3.1 | ? | 61.7%
Cc1ccc(Cl)cc1-n1c(SCC(=O)NCCC2=CCCCC2)nc2n[nH]c(C)c2c1=N | ? | 15.2% | i | -7.4 | i | -1.9%
COc1ccccc1CNS(=O)(=O)CCNCCc1ccccc1 | 20.6µM* | 5.1% | i | 1.3 | i | -3.4%
CC(=O)c1sc(N/N=C\c2ccccc2O)nc1C | 16.4µM* | ? | ? | -20.2 | i | -1.2%
C/C(=N\NC(=O)c1ccc(CN(C)S(=O)(=O)c2ccc(C)cc2)cc1)c1ccc(OC(F)F)cc1 | ? | -16.4% | 10.3µM* | -0.8 | 2.59µM* | -0.8%
CCOC(=O)C1=C(C)NC(C)=C(C(=O)OCC)C1c1ccccc1C=CC(=O)OC(C)(C)C | ? | 29.9µM* | . | . | . | .
CC(Cc1nnc(N)s1)c1ccccc1 (centres undefined) | -0.4% | -6.0% | i | -13.5 | i | -2.5%
COc1cccc2sc(Nc3nnc(-c4ccc(F)cc4)o3)nc12 | 25.9µM* | ? | i | -4.2 | i | 317.6%
SMILES | MCF10A rerep | SW480 rerep | KB-3-1 cytotox | Giardia kill | KB-V1 MDR tox | ASM inhibitor
O=C1CC(c2ccccc2)=NN1c1nc(-c2ccccc2)cs1 | 16.4µM* | 0.3% | i | 18.7 | i | 3.3%
Nc1ccc(N2CCCCC2)cc1N1CCCCC1 | 20.6µM* | ? | i | 1.5 | i | -4.5%
CCc1ccc(CNC(=O)c2c(C)oc3ncn(CC(C)C)c(=O)c23)cc1 | . | . | i | . | i | .
N=c1c(S(=O)(=O)c2ccccc2)cc2c(=O)n3ccccc3nc2n1Cc1ccco1 | 0.9% | 18.2% | i | -7.6 | i | 398.5%
COC(=O)c1ccc(NC(=O)c2nc(S(=O)(=O)Cc3ccccc3F)ncc2Cl)cc1 | . | . | ? | . | i | .
COc1cc(NC(=S)NC(=O)C(C)C)ccc1NC(=O)c1cc2ccccc2o1 | 8.2µM* | ? | i | -0.7 | i | 35.6%
CCCNC(=O)C1(C)CCCN(C(=O)c2cccnc2Oc2ccccc2)C1 (centres undefined) | . | . | i | . | i | .
CCCCN1C=CC(=C2C(=O)c3ccccc3C2=O)C=C1 | -4.0% | -5.2% | i | -95.1* | ? | -12.6%
Cc1ccc(-c2cc(C(=O)N/N=C/C(Br)=C/c3ccccc3)n[nH]2)o1 | 13µM* | 14.6µM* | i | 28.4 | ? | -27.9%
O=C(N/N=C/c1ccc(-c2ccc([N+](=O)[O-])cc2)o1)C(O)c1ccccc1 (centres undefined) | 22.2% | ? | i | 51.4 | i | -2.9%
CN1CCN(C2=C(NS(=O)(=O)c3cccs3)C(=O)c3ccccc3C2=O)CC1 | 0.0% | ? | ? | 16.3 | ? | -0.7%
COc1ccccc1-c1nnc2sc(COc3ccc(Cl)cc3Cl)nn12 | ? | 5.2% | ? | 26.3 | 18.4µM* | -24.6%
CC1CCCC(C)N1S(=O)(=O)c1ccc(S(=O)(=O)NCCc2ccncc2)cc1 (centres undefined) | -5.7% | -0.5% | i | 7.6 | ? | 6.2%
Cc1ccc(S(=O)(=O)N2CCN(c3nc(-c4ccnnc4)nc4ccccc34)CC2)cc1 | . | . | . | -3.2 | . | .
Cn1c(=O)c2cc(S(=O)(=O)NC(Cc3ccccc3)C(=O)Nc3ccc(F)cc3)ccc2n(C)c1=O (centres undefined) | . | . | i | . | i | .
CC(C)(C)CC(=O)NCCc1csc(-c2ccccc2)n1 | 6.3% | 3.3% | i | 6.5 | i | -2.0%
COc1ccc(Cn2nnc3c(=O)[nH]c(C4CCN(C(=O)c5ccc(C)cc5)CC4)nc32)cc1OC | . | . | i | . | i | .
COc1ccc(NC(=O)CSc2nc3c([nH]c4ccccc43)c(=O)n2-c2ccccc2)c(OC)c1 | . | . | i | . | i | .
COc1ccc(CCNC(=O)Cn2cc(C(=O)c3ccccc3)c(=O)c3ccc(C)nc32)cc1OC | . | . | i | . | i | .
Cc1c(C(C)C)c(=O)n(-c2ccc(S(=O)(=O)NCc3ccccc3)cc2)n1C | 25.6% | -8.1% | ? | 0.9 | 2.59µM* | 0.6%
Cc1cccc2cc(C#N)c(SCC(=O)Nc3ccccc3N3CCOCC3)nc12 | 9.9% | 9.1% | i | -11.8 | i | -1.4%
COc1cc(OC)c2c(-c3cccc(-c4sccc4C(C)=O)c3)cc(=O)oc2c1 | 0.651µM* | 6.51µM* | 2.91µM* | -6.7 | 2.59µM* | -7.3%
